From PubChem BioAssay AID1159580 (chemical genetic matrix, 2015)
“And” between values parts separate entries of the source, which are not always exact repeats. Equal entries are not always repeated. Out of some 5,500 compounds screened, about 2,000 (36%) were called active. Roughly 18% stayed inconclusive and do not appear here. The list shows a part of the results. A number with no mark means an inactive call. Cut-off read from the data, not from the text of the source: active = normalized growth mostly below about 0.91 (no sharp cut-off); inconclusive = no clear call, values can overlap the other calls; inactive = mostly above about 0.92.

Assay: chemical genetic growth profiling, strain panel (AID 1159580);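 note: tested at 20 µM; growth read once vehicle control cultures reached saturation at 30 °C; 1 = growth at the plate median or of vehicle wells; lower values mean less growth of the strain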
Conditions: S. cerevisiae deletion strains, growth OD
[1] = locus YAL013W, strain DEP1, active compounds read low
[2] = locus YAL040C, strain CLN3, active compounds read low
[3] = locus YDR363W, strain ESC2, active compounds read low
[4] = locus YER002W, strain NOP16, active compounds read low
[5] = locus YNL153C, strain GIM3, active compounds read low
[6] = locus YNL175C, strain NOP13, active compounds read low
[7] = locus YNL197C, strain WHI3, active compounds read low
[8] = locus YNL224C, strain SQS1, active compounds read low
[9] = locus YOR083W, strain WHI5 (second series), active compounds read low
[10] = locus YPL055C, strain LGE1, active compounds read low
[11] = locus YGR078C, strain PAC10, active compounds read low

In the case of O=C(O)CN(CCN(CC(=O)O)CC(=O)O)CCN(CC(=O)O)CC(=O)O, the normalized growth [1] is reported as 0.278 (active), the normalized growth [2] is reported as 1.03 and the normalized growth [3] is reported as 0.194 (active). For the same molecule, the normalized growth [4] was 1.01, the normalized growth [5] was 1.16 and the normalized growth [6] was 1.01. It also gave a normalized growth [7] of 1.02, a normalized growth [8] of 1 and a normalized growth [9] of 1.07. For the same molecule, the normalized growth [10] was 0.198 (active).
Work on O=C(O)CN(CCN(CC(=O)O)CC(=O)O)CC(=O)O yielded a normalized growth (locus YBR021W, strain FUR4, active compounds read low) of 1.04, a normalized growth (locus YBR229C, strain ROT2, active compounds read low) of 0.995 and a normalized growth (locus YCL029C, strain bik1, active compounds read low) of 0.958. The normalized growth (locus YDL035C, strain GPR1, active compounds read low) was 0.869, the normalized growth (locus YDL074C, strain BRE1, active compounds read low) was 0.885 and the normalized growth (locus YDL101C, strain DUN1, active compounds read low) was 0.889 (active). For the same molecule, the normalized growth (locus YDL185W, strain tfp1, active compounds read low) was 0.282 (active), the normalized growth (locus YDL192W, strain arf1, active compounds read low) was 0.826 (active) and the normalized growth (locus YDR101C, strain arx1, active compounds read low) was 0.989. For the same molecule, the normalized growth (locus YDR162C, strain NBP2, active compounds read low) was 0.918, the normalized growth (locus YDR318W, strain mcm21, active compounds read low) was 0.817 (active) and the normalized growth (locus YDR388W, active compounds read low) was 1.02. The normalized growth (locus YDR502C, strain sam2, active compounds read low) was 0.769 (active), the normalized growth (locus YEL061C, strain CIN8, active compounds read low) was 0.934 and the normalized growth (locus YER110C, active compounds read low) was 0.938. It also gave a normalized growth (locus YER155C, strain BEM2, active compounds read low) of 1.01, a normalized growth (locus YER167W, strain BCK2, active compounds read low) of 0.936 and a normalized growth (locus YGL078C, strain dbp3, active compounds read low) of 0.985. For the same molecule, the normalized growth (locus YGL086W, strain mad1, active compounds read low) was 0.79 (active), the normalized growth (locus YGL248W, strain PDE1, active compounds read low) was 0.826 (active) and the normalized growth [11] was 0.82 (active). For the same molecule, the normalized growth (locus YGR135W, strain pre9, active compounds read low) was 0.819 (active), the normalized growth (locus YGR229C, strain SMI1, active compounds read low) was 0.774 (active) and the normalized growth (locus YGR252W, strain gcn5, active compounds read low) was 0.994. For the same molecule, the normalized growth (locus YHR030C, strain SLT2, active compounds read low) was 0.97 and 0.976, the normalized growth (locus YHR079C, strain IRE1 (second series), active compounds read low) was 0.991 and the normalized growth (locus YHR079C, strain IRE1, active compounds read low) was 0.934. The normalized growth (locus YHR094C, strain hxt1, active compounds read low) was 0.994, the normalized growth (locus YHR129C, strain ARP1, active compounds read low) was 0.87 (active) and the normalized growth (locus YHR200W, strain rpn10, active compounds read low) was 0.893 (active). The normalized growth (locus YIL066C, strain RNR3, active compounds read low) was 0.925, the normalized growth (locus YIL073C, strain SPO22, active compounds read low) was 1.99 [resistant] (active) and the normalized growth (locus YIL125W, strain kgd1, active compounds read low) was 1.01. The normalized growth (locus YIR030C, strain dcg1, active compounds read low) was 0.96, the normalized growth (locus YJL095W, strain BCK1, active compounds read low) was 0.849 and 0.971 and the normalized growth (locus YJL134W, strain LCB3, active compounds read low) was 0.972. The normalized growth (locus YJL168C, strain set2, active compounds read low) was 0.989, the normalized growth (locus YJL187C, strain SWE1 (second series), active compounds read low) was 0.861 (active) and the normalized growth (locus YJR043C, strain POL32, active compounds read low) was 0.891. The normalized growth (locus YJR066W, strain TOR1, active compounds read low) was 0.888, the normalized growth (locus YKL009W, strain mrt4, active compounds read low) was 0.97 and the normalized growth (locus YKL068W, active compounds read low) was 0.996. The normalized growth (locus YKL085W, strain MDH1 (second series), active compounds read low) was 1.03, the normalized growth (locus YKL085W, strain MDH1, active compounds read low) was 1.03 and the normalized growth (locus YKL190W, strain CNB1, active compounds read low) was 0.94. The normalized growth (locus YKR001C, strain vps1, active compounds read low) was 0.769 (active), the normalized growth (locus YLR039C, strain RIC1, active compounds read low) was 0.914 and the normalized growth (locus YLR058C, strain SHM2, active compounds read low) was 0.863 (active). The normalized growth (locus YLR102C, strain apc9, active compounds read low) was 0.995, the normalized growth (locus YLR113W, strain HOG1, active compounds read low) was 1.09 and the normalized growth (locus YLR262C, strain YPT6, active compounds read low) was 0.827. The normalized growth (locus YLR268W, strain sec22, active compounds read low) was 0.801 (active), the normalized growth (locus YLR330W, strain CHS5, active compounds read low) was 0.944 and the normalized growth (locus YLR342W, strain FKS1 (second series), active compounds read low) was 0.871. The normalized growth (locus YLR371W, strain rom2, active compounds read low) was 0.984, the normalized growth (locus YLR418C, strain cdc73, active compounds read low) was 0.764 (active) and the normalized growth (locus YML016C, strain PPZ1, active compounds read low) was 0.934. For the same molecule, the normalized growth (locus YML032C, strain rad52, active compounds read low) was 0.937, the normalized growth (locus YML124C, strain tub3, active compounds read low) was 0.979 and the normalized growth (locus YMR078C, strain ctf18, active compounds read low) was 0.99. For the same molecule, the normalized growth (locus YMR223W, strain ubp8, active compounds read low) was 0.793 (active), the normalized growth (locus YMR307W, strain GAS1, active compounds read low) was 0.928 and the normalized growth (locus YNL067W, strain RPL9B, active compounds read low) was 0.813 (active). The normalized growth [5] was 0.834 (active), the normalized growth (locus YNL183C, strain NPR1, active compounds read low) was 0.973 and the normalized growth (locus YNL233W, strain BNI4, active compounds read low) was 0.847 (active). It also gave a normalized growth (locus YNL250W, strain rad50, active compounds read low) of 1.01, a normalized growth (locus YNL271C, strain bni1, active compounds read low) of 0.982 and a normalized growth (locus YNL298W, strain CLA4, active compounds read low) of 0.99. For the same molecule, the normalized growth (locus YNL307C, strain MCK1, active compounds read low) was 0.991, the normalized growth (locus YNR052C, strain pop2, active compounds read low) was 0.953 and the normalized growth (locus YOL006C, strain TOP1, active compounds read low) was 1.23. It also gave a normalized growth (locus YOL012C, strain htz1) of 0.486, a normalized growth (locus YOL147C, strain pex11, active compounds read low) of 0.983 and a normalized growth (locus YOR061W, strain CKA2, active compounds read low) of 0.913. The normalized growth (locus YOR069W, strain VPS5, active compounds read low) was 0.947, the normalized growth (locus YOR136W, strain idh2, active compounds read low) was 0.909 (active) and the normalized growth (locus YOR144C, strain elg1, active compounds read low) was 0.976. The normalized growth (locus YOR184W, strain ser1, active compounds read low) was 0.699 (active), the normalized growth (locus YOR231W, strain MKK1, active compounds read low) was 0.92 and the normalized growth (locus YOR316C, strain cot1, active compounds read low) was 0.979. It also gave a normalized growth (locus YPL256C, strain CLN2, active compounds read low) of 1.07, a normalized growth (locus YPR119W, strain clb2, active compounds read low) of 0.992 and a normalized growth (locus YPR141C, strain kar3, active compounds read low) of 0.992. For the same molecule, the normalized growth (locus YPR163C, strain tif3, active compounds read low) was 0.99, the normalized growth (locus YPR167C, strain met16, active compounds read low) was 0.902 (active) and the normalized growth (strain wtn01, active compounds read low) was 0.816 (active).
For O=C(O)CN(CCOCCOCCN(CC(=O)O)CC(=O)O)CC(=O)O, the normalized growth [1] was 1.03, the normalized growth [2] was 0.99 and the normalized growth (locus YCL061C, strain MRC1 (second series), active compounds read low) was 1. The normalized growth [3] was 1, the normalized growth [4] was 0.996 and the normalized growth [11] was 1.01. The normalized growth (locus YMR263W, strain SAP30, active compounds read low) was 1, the normalized growth [6] was 0.996 and the normalized growth [7] was 1. The normalized growth [8] was 0.992, the normalized growth (locus YNL322C, strain KRE1, active compounds read low) was 1.02 and the normalized growth [9] was 1.01. It also gave a normalized growth [10] of 1.06.
